Common to all, as to parameters: scale not given: direction of the effect not stated beside the values
Test [1] deals with Protein translocase subunit SecA (Escherichia coli (strain K12)) (UniProt P10408). Kind of test: Assay to Identify E. coli SecA ATPase Inhibitors. It is filed as functional. To be noted: 30 µM.
Test [2] addresses T1, Ubiquitin-activating enzyme e1, putative (Leishmania donovani (strain BPK282A1)) (UniProt E9BSI1).
T1 sequence (whole entry): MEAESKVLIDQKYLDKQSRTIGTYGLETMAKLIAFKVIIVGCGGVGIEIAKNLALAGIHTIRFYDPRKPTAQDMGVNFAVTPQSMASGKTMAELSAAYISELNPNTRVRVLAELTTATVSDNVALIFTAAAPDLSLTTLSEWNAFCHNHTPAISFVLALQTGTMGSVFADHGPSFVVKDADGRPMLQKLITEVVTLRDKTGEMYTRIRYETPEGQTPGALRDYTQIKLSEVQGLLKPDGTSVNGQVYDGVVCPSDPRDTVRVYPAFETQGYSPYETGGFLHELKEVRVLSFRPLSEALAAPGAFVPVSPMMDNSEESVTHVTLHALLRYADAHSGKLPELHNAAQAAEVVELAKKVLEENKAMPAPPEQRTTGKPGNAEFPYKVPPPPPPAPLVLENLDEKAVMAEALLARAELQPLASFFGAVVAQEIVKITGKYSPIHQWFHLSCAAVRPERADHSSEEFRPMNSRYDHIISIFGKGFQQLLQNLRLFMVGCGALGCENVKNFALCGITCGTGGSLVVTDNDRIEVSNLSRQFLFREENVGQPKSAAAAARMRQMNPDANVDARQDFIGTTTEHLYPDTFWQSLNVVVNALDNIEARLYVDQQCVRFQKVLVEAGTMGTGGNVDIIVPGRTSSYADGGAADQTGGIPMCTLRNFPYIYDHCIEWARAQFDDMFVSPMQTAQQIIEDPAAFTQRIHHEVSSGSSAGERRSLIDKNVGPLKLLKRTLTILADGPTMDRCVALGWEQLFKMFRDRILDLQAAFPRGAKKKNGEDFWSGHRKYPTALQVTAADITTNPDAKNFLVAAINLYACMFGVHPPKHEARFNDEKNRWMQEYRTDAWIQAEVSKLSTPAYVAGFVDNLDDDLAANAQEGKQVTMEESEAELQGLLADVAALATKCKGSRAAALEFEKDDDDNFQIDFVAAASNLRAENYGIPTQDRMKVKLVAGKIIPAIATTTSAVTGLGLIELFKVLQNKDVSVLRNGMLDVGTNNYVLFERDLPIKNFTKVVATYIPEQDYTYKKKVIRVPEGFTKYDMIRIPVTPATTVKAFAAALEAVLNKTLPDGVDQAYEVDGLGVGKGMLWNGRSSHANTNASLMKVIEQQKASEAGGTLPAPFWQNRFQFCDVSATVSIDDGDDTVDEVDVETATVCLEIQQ
Briefly: Leishmania donovani Ubiquitin Activating Enzyme (LdE1). It is filed as functional. To be noted: 30 µM.

Test [3] has as its target AMP-activated protein kinase, AMPK (Homo sapiens) (UniProt P54646+O43741+P54619+Q9UGJ0+Q9Y478+Q13131+Q9UGI9). Briefly: AMP-dependent Kinase enzyme assay. An in vitro enzyme assay that detects ADP turnover that is directly proportional to AMPK activity. This uses naive AMPK that is activated during the assay with MK-8722. Conditions: 30 µM. It is filed as functional.
Test [4] concerns the target Sialic acid-binding Ig-like lectin 9 (Homo sapiens) (UniProt Q9Y336). Briefly: Hs-Siglec9 ALPHAscreen SOP 20170721. To be noted: 10 µM.
Test [5] relates to Trypanosoma cruzi. Kind of test: Trypanosoma cruzi phosphomannomutase and mannose-1-phosphate guanylyltransferase assay. Conditions: 10 µM. It is filed as functional.
In test [6] the target is T2, Arginase-2, mitochondrial (Homo sapiens) (UniProt P78540).
T2 sequence (whole entry): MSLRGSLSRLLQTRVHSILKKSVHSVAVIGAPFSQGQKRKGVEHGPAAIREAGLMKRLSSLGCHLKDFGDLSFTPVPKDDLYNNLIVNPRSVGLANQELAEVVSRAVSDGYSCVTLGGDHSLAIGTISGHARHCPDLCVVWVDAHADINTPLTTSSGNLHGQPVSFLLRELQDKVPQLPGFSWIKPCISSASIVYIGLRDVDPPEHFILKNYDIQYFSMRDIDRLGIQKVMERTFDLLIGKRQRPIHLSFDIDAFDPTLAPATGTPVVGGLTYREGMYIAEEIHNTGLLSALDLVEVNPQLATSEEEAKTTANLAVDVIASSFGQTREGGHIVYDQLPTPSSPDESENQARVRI
Briefly: in vitro enzyme assay to detect the production of urea directly proportional to the activity of Arginase II. Note: in the data most compounds retested in dose-response had high values. It is filed as functional. Conditions: 33.3 µM.

Test [7] deals with T3, Proteasome subunit beta (Trypanosoma cruzi) (UniProt O96673).
T3 sequence (whole entry): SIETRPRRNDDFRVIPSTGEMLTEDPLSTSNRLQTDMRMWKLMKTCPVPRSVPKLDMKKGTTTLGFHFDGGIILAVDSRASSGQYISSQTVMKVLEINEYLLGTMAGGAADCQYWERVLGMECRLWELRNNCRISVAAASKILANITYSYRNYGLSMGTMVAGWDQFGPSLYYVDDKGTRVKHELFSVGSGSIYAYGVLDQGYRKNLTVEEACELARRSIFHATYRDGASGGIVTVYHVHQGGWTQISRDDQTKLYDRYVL
Briefly: Trypanosoma cruzi proteasome chymotrypsin-like activity (TcProtChymo) assay. Note: in the data most compounds retested in dose-response had high values. Type of test: functional. To be noted: 9.37 µM.

For test [8], the species on record is Homo sapiens. Briefly: To identify inhibition of the IFN signalling (Jak-Stat) pathway via expression of an eGFP reporter gene under the control of an IFN-stimulated response element (ISRE) containing MxA promoter. Type of test: functional. Conditions: 30 µM. (In a reporter assay the amount or activity of a reporter protein is the signal.)
In test [9] the target is T4, Tyrosyl-tRNA synthetase, putative (Trypanosoma cruzi (strain CL Brener)) (UniProt Q4DSP6).
T4 sequence (whole entry): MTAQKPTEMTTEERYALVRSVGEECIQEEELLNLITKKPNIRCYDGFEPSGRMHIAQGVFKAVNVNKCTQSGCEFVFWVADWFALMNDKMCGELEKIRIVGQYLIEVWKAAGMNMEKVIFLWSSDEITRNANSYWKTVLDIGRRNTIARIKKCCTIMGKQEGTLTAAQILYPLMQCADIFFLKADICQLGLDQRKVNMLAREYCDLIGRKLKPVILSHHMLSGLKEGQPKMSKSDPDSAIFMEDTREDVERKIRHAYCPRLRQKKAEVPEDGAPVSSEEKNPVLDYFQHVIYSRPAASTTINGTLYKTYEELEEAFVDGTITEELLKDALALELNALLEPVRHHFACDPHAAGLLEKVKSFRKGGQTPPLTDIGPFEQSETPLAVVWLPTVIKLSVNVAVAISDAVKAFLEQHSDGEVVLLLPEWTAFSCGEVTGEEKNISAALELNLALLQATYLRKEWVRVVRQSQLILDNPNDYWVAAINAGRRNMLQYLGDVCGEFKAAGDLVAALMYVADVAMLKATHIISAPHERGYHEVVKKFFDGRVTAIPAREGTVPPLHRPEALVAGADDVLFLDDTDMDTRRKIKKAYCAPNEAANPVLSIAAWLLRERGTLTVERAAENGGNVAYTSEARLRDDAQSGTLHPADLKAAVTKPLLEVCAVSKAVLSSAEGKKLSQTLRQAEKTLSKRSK
Kind of test: Trypanosoma cruzi tyrosyl tRNA synthetase (TcYRS) _High Tyrosine SOP. Note: in the data most compounds retested in dose-response had high values. Type of test: functional. Conditions: 30 µM.

The target of test [10] is T4, Tyrosyl-tRNA synthetase, putative (Trypanosoma cruzi (strain CL Brener)). Kind of test: Trypanosoma cruzi tyrosyl tRNA synthetase (TcYRS) SOP. Conditions: 30 µM. It is filed as functional.
Test [11] has as its target Chromo domain-containing protein 1 (Saccharomyces cerevisiae (strain ATCC 204508 / S288c) (Baker's yeast)) (UniProt P32657). Briefly: ScCHD-1 Enzyme Inhibition Assay. Note: in the data most compounds retested in dose-response had high values. To be noted: 30 µM. Type of test: functional.

For some assays here: Entries with a potency or affinity are not part of this list.

Protein translocase subunit SecA (Escherichia coli (strain K12)), sequence (P10408 whole entry): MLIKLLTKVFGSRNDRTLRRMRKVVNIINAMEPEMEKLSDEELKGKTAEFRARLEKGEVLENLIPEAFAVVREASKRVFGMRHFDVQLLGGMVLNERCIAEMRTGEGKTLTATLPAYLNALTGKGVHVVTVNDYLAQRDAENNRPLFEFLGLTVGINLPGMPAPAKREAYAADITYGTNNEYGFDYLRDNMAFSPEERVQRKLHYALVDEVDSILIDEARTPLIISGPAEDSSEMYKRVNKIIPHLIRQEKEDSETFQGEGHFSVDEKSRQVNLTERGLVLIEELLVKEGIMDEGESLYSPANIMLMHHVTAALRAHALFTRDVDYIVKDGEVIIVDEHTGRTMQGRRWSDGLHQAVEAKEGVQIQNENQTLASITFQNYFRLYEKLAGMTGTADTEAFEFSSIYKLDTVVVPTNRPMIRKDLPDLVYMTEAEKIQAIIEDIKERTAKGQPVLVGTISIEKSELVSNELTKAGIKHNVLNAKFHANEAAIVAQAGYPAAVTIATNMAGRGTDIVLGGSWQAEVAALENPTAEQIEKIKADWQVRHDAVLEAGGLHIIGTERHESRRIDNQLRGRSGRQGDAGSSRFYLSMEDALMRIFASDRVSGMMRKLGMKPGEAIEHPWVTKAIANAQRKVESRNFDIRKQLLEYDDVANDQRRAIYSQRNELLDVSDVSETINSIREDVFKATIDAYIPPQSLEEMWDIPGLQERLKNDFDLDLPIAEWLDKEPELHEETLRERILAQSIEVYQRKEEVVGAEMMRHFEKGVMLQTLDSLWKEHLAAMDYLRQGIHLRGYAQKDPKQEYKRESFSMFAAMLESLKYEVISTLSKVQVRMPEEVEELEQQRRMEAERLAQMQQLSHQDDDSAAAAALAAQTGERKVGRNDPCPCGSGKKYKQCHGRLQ
Sialic acid-binding Ig-like lectin 9 (Homo sapiens), sequence (Q9Y336 whole entry): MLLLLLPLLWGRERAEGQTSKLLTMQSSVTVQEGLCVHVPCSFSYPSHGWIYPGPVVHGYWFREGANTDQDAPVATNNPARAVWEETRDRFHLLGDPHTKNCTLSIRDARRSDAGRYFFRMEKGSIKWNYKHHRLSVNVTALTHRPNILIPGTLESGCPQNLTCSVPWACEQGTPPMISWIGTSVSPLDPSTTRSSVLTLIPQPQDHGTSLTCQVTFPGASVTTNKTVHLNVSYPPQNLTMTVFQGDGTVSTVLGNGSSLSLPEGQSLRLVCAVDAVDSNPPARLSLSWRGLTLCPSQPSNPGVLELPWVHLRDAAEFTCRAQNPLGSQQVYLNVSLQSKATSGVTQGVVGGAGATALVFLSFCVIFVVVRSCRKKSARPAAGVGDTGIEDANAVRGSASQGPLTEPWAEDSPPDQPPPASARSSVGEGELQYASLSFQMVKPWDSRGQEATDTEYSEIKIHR
Chromo domain-containing protein 1 (Saccharomyces cerevisiae (strain ATCC 204508 / S288c) (Baker's yeast)), sequence (P32657 whole entry, the tested form may be a part): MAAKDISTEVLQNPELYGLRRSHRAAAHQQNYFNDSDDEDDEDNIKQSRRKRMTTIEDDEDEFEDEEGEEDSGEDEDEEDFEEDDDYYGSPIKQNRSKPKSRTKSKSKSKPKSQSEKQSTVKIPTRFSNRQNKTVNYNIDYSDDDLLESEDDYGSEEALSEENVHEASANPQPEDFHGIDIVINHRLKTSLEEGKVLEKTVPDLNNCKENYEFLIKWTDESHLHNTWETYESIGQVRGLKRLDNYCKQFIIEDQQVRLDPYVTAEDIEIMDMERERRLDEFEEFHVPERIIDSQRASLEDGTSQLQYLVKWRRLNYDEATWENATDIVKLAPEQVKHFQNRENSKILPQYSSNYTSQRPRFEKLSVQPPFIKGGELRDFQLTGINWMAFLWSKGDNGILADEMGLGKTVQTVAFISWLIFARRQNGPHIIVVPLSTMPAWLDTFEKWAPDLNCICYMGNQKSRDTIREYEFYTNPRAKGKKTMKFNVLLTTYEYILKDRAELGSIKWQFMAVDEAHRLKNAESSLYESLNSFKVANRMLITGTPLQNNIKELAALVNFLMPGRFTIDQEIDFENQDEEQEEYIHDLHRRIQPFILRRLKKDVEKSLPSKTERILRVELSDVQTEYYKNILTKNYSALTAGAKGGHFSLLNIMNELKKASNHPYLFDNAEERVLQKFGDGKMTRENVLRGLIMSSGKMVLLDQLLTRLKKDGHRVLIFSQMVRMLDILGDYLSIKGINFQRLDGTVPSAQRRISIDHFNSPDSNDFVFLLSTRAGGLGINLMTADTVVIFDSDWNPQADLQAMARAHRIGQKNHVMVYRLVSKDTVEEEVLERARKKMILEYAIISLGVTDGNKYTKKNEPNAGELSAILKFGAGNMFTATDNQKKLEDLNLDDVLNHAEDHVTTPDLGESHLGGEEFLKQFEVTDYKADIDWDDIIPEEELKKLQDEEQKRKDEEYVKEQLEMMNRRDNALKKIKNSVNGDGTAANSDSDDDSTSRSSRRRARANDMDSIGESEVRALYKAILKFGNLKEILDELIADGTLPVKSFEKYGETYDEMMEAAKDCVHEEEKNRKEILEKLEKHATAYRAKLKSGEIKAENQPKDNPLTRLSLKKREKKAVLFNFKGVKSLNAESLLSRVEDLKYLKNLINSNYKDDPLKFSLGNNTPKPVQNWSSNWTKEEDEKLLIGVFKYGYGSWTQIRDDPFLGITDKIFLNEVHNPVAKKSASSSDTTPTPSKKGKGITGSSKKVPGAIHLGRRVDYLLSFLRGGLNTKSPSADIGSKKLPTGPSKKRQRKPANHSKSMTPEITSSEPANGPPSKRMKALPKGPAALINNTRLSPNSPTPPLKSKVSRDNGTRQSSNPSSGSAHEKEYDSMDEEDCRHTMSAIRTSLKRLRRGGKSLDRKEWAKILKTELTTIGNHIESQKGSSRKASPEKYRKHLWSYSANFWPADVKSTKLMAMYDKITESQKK

`O=C(NCCc1ccsc1)Nc1cccnc1N1CCCC1`: the Percent Effect in test [1] was -3.39%; in [2], 26.3%; in [3], -28.7%; in test [4], 0.502%; in [5] it was 3.64%; in test [6] it was -2.88%. Also, the Percent Effect in test [7] is 11.2%; in [8] it was -10.3%; in test [9], 8.37%; in [10] it was 35.8%; in [11], -9.48%.

Regarding `Cc1csc(NC(=O)CN(C)CC2CCCN2c2cccnn2)n1` (stereo not given), the Percent Effect in test [1] was -4.27%; in [2], 0%; in test [3], -8.12%; in test [4] it was 2.96%; in test [5], -6.05%; in [6], 5.42%. Moreover, the Percent Effect in test [7] is 15.5%; in test [8] it was 9.4%; in test [9], 11.9%; in [10], 8.54%; in test [11], -4.21%.

As for `O=C(NCCc1cccc(O)c1)NC1CCN(c2ccccc2)C1=O` (stereo not given), the Percent Effect in test [1] is -7.43%; in test [2] it was 0%; in [3], 2.02%; in [4] it was -1.23%; in [5], -2.82%; in test [6] it was 1.04%. The Percent Effect in [7] is 11.7%; in test [8], -6.77%; in [9], -1.64%; in test [10], 1.24%; in test [11], -4.31%.

For `CC(C)c1n[nH]c(C2CN(C(=O)c3cccc4cn[nH]c34)CCO2)n1` (stereo not given), the Percent Effect in test [1] is -1.73%; in test [2] it was 7.89%; in [3] it was 4.13%; in test [4], 11.6%; in test [5], 2.33%; in test [6], 1.8%. In addition, the Percent Effect is 4.32% in test [7]; 4.21% in [8]; 2.46% in test [9]; 6.17% in [10]; -0.736% in test [11].

Take `COc1ccc(CN(C)C(=O)CCc2c(C)nc(C)[nH]c2=O)cc1OC`: the Percent Effect in test [1] is -2.11%; in [2], 6.94%; in test [3], -3.92%; in test [4], 5.86%; in test [5], 5.15%; in test [6], 0%. Besides, the Percent Effect in [7] is 20.2%; in test [8], -1.63%; in [9], 7.37%; in [10], 12.8%; in test [11], -3.31%.

Regarding `O=C(NC1(c2cccc(F)c2)CCOCC1)c1ccccn1`, the Percent Effect in [1] was -5.05%; in [2] it was 2.6%; in test [3], -0.416%; in test [4], 0.357%; in test [5] it was -4.03%; in test [6] it was 2.76%. Moreover, the Percent Effect in test [7] was 0.499%; in test [8], 14.4%; in test [9], -6.45%; in [10], -6.17%; in test [11], 2.74%.

`O=c1nc(SCc2ccncc2)c2c(n1CCO)CCCC2`: the Percent Effect in test [1] was -0.843%; in [2], 16.4%; in [3] it was -2.68%; in test [4], 11.4%; in test [5], 3.92%; in [6], 19.6%. Moreover, the Percent Effect in [7] was 21.8%; in test [8] it was 19.8%; in test [9], 3.23%; in test [10], 7.5%; in test [11] it was -7.55%.

As for `Cc1nc(C)n(CC2CCCN2CCc2cccs2)n1` (stereo not given), the Percent Effect in [1] was -2.28%; in [2], 15.8%; in [3] it was 3.79%; in test [4], -4.64%; in test [5], 7.89%; in test [6] it was -2.68%. The Percent Effect is 25.4% in [7]; 10.2% in test [8]; 13.2% in test [9]; -7.32% in test [10]; -11.4% in test [11].

Turning to `Cn1cc(CN2C[C@@H]3COC[C@]3(COc3ccc(C#N)cn3)C2)cn1`, the Percent Effect in test [1] was -0.614%; in test [2], 5.48%; in test [3], -2.34%; in test [4], 6.07%; in [5] it was -1.98%; in test [6] it was 1.2%. Besides, the Percent Effect in [7] was 11.4%; in test [8], 13.4%; in [9], 8.33%; in test [10] it was 11.1%; in test [11] it was -0.913%.

With `CN(C)S(=O)(=O)N1CCC(Oc2ccc(C#N)cn2)CC1`, the Percent Effect is -4.11% in test [1]; 5.2% in test [2]; 0.734% in test [3]; 0.477% in [4]; 3.25% in test [5]; -0.645% in test [6]. The Percent Effect in test [7] was 17.2%; in [8], 28%; in test [9] it was 5.29%; in [10], 8.97%; in test [11] it was -8.98%.

The record behind these values is ChEMBL document CHEMBL3988442, “University of Dundee, Small-Polar-MMV Screening Library” (2021).
